{
  "source": "PubChem BioAssay (Tox21)",
  "note": "Calls of active or inactive are those of the source. Where a call stands in place of a potency, no number is given. Calls come from the whole dose curve; as a rule, active = well fitted curve in the direction sought with a large enough effect in the repeat runs; inconclusive = weak or mixed curves; inactive = flat fitted curve, though single readings scatter.",
  "data": [
    {"test": "qHTS assay to test for compound auto fluorescence at 535 nm (green) in HEK293 cells (AID 720680)", "settings": "green autofluorescence 485/535 nm; series mostly up to 91.3 µM", "values": [
      {"smiles": "CCCCOC(=O)COC(=O)c1ccccc1C(=O)OCCCC", "outcome": "inactive"},
      {"smiles": "CC(C)(C#N)N=NC(C)(C)C#N", "outcome": "inactive"},
      {"smiles": "c1ccc(C2CO2)cc1", "note": "(stereo not given)", "outcome": "inactive"},
      {"smiles": "CC(C)Nc1nc(Cl)nc(NC(C)C)n1", "outcome": "inactive"},
      {"smiles": "CC(C)CON=O", "outcome": "inactive"},
      {"smiles": "Clc1cccc(Cl)c1", "outcome": "inactive"},
      {"smiles": "CCCCCCCCCCCCCl", "outcome": "inactive"},
      {"smiles": "COP(=S)(OC)Oc1ccc(Sc2ccc(OP(=S)(OC)OC)cc2)cc1", "outcome": "inactive"},
      {"smiles": "Nc1ncn[nH]1", "outcome": "inactive"},
      {"smiles": "CC(C)(O)C#N", "outcome": "inactive"},
      {"smiles": "NC(=O)CN1CCCC1=O", "outcome": "inactive"},
      {"smiles": "CCNc1nc(Cl)nc(NC(C)(C)C#N)n1", "outcome": "inactive"},
      {"smiles": "O=C1CCCO1", "outcome": "inactive"},
      {"smiles": "CCCCCCCC[N+](C)(CCCCCCCC)CCCCCCCC", "outcome": "inactive"},
      {"smiles": "CN(C)c1nc(=O)n(C2CCCCC2)c(=O)n1C", "outcome": "inactive"},
      {"smiles": "Cn1c(-c2ccccc2)cc(-c2ccccc2)[n+]1C", "outcome": "inactive"},
      {"smiles": "N#CCCCCC#N", "outcome": "inactive"},
      {"smiles": "C[C@]12CCC(=O)C=C1CC[C@@H]1[C@@H]2CC[C@@]2(C)[C@H]1CC[C@]2(C)O", "outcome": "inactive"},
      {"smiles": "Clc1ccc(C(Cl)(Cl)Cl)cc1", "outcome": "inactive"},
      {"smiles": "O=P(OCCCl)(OCCCl)OCCCl", "outcome": "inactive"},
      {"smiles": "CC[n+]1c(-c2ccccc2)c2cc(N)ccc2c2ccc(N)cc21", "outcome": "inactive"},
      {"smiles": "CCOP(=O)(OCC)OCC", "outcome": "inactive"},
      {"smiles": "COc1ccc(O)c(C(C)(C)C)c1", "outcome": "inactive"},
      {"smiles": "CN(C)c1ccccc1", "outcome": "inactive"},
      {"smiles": "CCC1(c2ccc(N)cc2)CCC(=O)NC1=O", "note": "(stereo not given)", "outcome": "inactive"},
      {"smiles": "CCOP(=S)(OCC)SCn1c(=O)oc2cc(Cl)ccc21", "outcome": "inactive"},
      {"smiles": "CC(C)=CC1C(C(=O)OCc2cccc(Oc3ccccc3)c2)C1(C)C", "note": "(stereo not given)", "outcome": "inactive"},
      {"smiles": "O=C(O)c1nn(Cc2ccc(Cl)cc2Cl)c2ccccc12", "outcome": "inactive"},
      {"smiles": "N#Cc1nn(-c2c(Cl)cc(C(F)(F)F)cc2Cl)c(N)c1S(=O)C(F)(F)F", "note": "(stereo not given)", "outcome": "inactive"},
      {"smiles": "O=NN(c1ccccc1)c1ccccc1", "outcome": "inactive"},
      {"smiles": "N#Cc1cccnc1", "outcome": "inactive"},
      {"smiles": "CC(C)COC(=O)c1ccccc1C(=O)OCC(C)C", "outcome": "inactive"},
      {"smiles": "O=[N+]([O-])c1ccc(Nc2ccccc2)cc1", "outcome": "inactive"},
      {"smiles": "CNC(=O)Oc1cccc2c1OC(C)(C)C2", "outcome": "inactive"},
      {"smiles": "ClC(Cl)=C(Cl)C(Cl)=C(Cl)Cl", "outcome": "inactive"},
      {"smiles": "CCCCOCC1CO1", "note": "(stereo not given)", "outcome": "inactive"},
      {"smiles": "ClCc1ccccn1", "outcome": "inactive"},
      {"smiles": "O=[N+]([O-])/N=C1\\NCCN1Cc1ccc(Cl)nc1", "outcome": "inactive"}
    ]},
    {"test": "qHTS assay to test for compound auto fluorescence at 460 nm (blue) in HEK293 cell free culture (AID 720681)", "settings": "cell-free medium, autofluorescence 405/460 nm (blue); series mostly up to 91.3 µM", "summary_of_the_method": "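Compounds were added to cell-free DMEM with 10% FBS and fluorescence read directly. The blue channel used 405 nm excitation and 460 nm emission, with triamterene as the reference fluorophore.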", "values": [
      {"smiles": "CCCCOC(=O)COC(=O)c1ccccc1C(=O)OCCCC", "Potency": "inactive"},
      {"smiles": "CC(C)(C#N)N=NC(C)(C)C#N", "Potency": "inactive"},
      {"smiles": "c1ccc(C2CO2)cc1", "note": "(stereo not given)", "Potency": "inactive"},
      {"smiles": "CC(C)Nc1nc(Cl)nc(NC(C)C)n1", "Potency": "inactive"},
      {"smiles": "CC(C)CON=O", "Potency": "inactive"},
      {"smiles": "Clc1cccc(Cl)c1", "Potency": "inactive"},
      {"smiles": "CCCCCCCCCCCCCl", "Potency": "inactive"},
      {"smiles": "COP(=S)(OC)Oc1ccc(Sc2ccc(OP(=S)(OC)OC)cc2)cc1", "Potency": "inactive"},
      {"smiles": "Nc1ncn[nH]1", "Potency": "inactive"},
      {"smiles": "CC(C)(O)C#N", "Potency": "inactive"},
      {"smiles": "NC(=O)CN1CCCC1=O", "Potency": "inactive"},
      {"smiles": "CCNc1nc(Cl)nc(NC(C)(C)C#N)n1", "Potency": "inactive"},
      {"smiles": "O=C1CCCO1", "Potency": "inactive"},
      {"smiles": "CCCCCCCC[N+](C)(CCCCCCCC)CCCCCCCC", "Potency": "inactive"},
      {"smiles": "CN(C)c1nc(=O)n(C2CCCCC2)c(=O)n1C", "Potency": "inactive"},
      {"smiles": "Cn1c(-c2ccccc2)cc(-c2ccccc2)[n+]1C", "Potency": "inactive"},
      {"smiles": "N#CCCCCC#N", "Potency": "inactive"},
      {"smiles": "C[C@]12CCC(=O)C=C1CC[C@@H]1[C@@H]2CC[C@@]2(C)[C@H]1CC[C@]2(C)O", "Potency": "inactive"},
      {"smiles": "Clc1ccc(C(Cl)(Cl)Cl)cc1", "Potency": "inactive"},
      {"smiles": "O=P(OCCCl)(OCCCl)OCCCl", "Potency": "inactive"},
      {"smiles": "CC[n+]1c(-c2ccccc2)c2cc(N)ccc2c2ccc(N)cc21", "Potency": "inactive"},
      {"smiles": "CCOP(=O)(OCC)OCC", "Potency": "inactive"},
      {"smiles": "COc1ccc(O)c(C(C)(C)C)c1", "Potency": "inactive"},
      {"smiles": "CN(C)c1ccccc1", "Potency": "inactive"},
      {"smiles": "CCC1(c2ccc(N)cc2)CCC(=O)NC1=O", "note": "(stereo not given)", "Potency": "inactive"},
      {"smiles": "CCOP(=S)(OCC)SCn1c(=O)oc2cc(Cl)ccc21", "Potency": "inactive"},
      {"smiles": "CC(C)=CC1C(C(=O)OCc2cccc(Oc3ccccc3)c2)C1(C)C", "note": "(stereo not given)", "Potency": "inactive"},
      {"smiles": "O=C(O)c1nn(Cc2ccc(Cl)cc2Cl)c2ccccc12", "Potency": "inactive"},
      {"smiles": "N#Cc1nn(-c2c(Cl)cc(C(F)(F)F)cc2Cl)c(N)c1S(=O)C(F)(F)F", "note": "(stereo not given)", "Potency": "inactive"},
      {"smiles": "O=NN(c1ccccc1)c1ccccc1", "Potency": "inactive"},
      {"smiles": "N#Cc1cccnc1", "Potency": "inactive"},
      {"smiles": "CC(C)COC(=O)c1ccccc1C(=O)OCC(C)C", "Potency": "inactive"},
      {"smiles": "O=[N+]([O-])c1ccc(Nc2ccccc2)cc1", "Potency": "inactive"},
      {"smiles": "CNC(=O)Oc1cccc2c1OC(C)(C)C2", "Potency": "inactive"},
      {"smiles": "ClC(Cl)=C(Cl)C(Cl)=C(Cl)Cl", "Potency": "inactive"},
      {"smiles": "CCCCOCC1CO1", "note": "(stereo not given)", "Potency": "inactive"},
      {"smiles": "ClCc1ccccn1", "Potency": "inactive"},
      {"smiles": "O=[N+]([O-])/N=C1\\NCCN1Cc1ccc(Cl)nc1", "Potency": "inactive"}
    ]},
    {"test": "qHTS assay to test for compound auto fluorescence at 535 nm (green) in HEK293 cell free culture (AID 720682)", "settings": "cell-free medium, green autofluorescence 485/535 nm; series mostly up to 91.3 µM", "summary_of_the_method": "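Measurement is a direct plate read of green fluorescence (485 nm in, 535 nm out) after compound addition to serum-supplemented DMEM lacking cells, with fluorescein used to express intensities.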", "values": [
      {"smiles": "CCCCOC(=O)COC(=O)c1ccccc1C(=O)OCCCC", "outcome": "inactive"},
      {"smiles": "CC(C)Nc1nc(Cl)nc(NC(C)C)n1", "outcome": "inactive"},
      {"smiles": "CC(C)CON=O", "outcome": "inactive"},
      {"smiles": "CCCCCCCCCCCCCl", "outcome": "inactive"},
      {"smiles": "CC(C)(O)C#N", "outcome": "inactive"},
      {"smiles": "NC(=O)CN1CCCC1=O", "outcome": "inactive"},
      {"smiles": "CCNc1nc(Cl)nc(NC(C)(C)C#N)n1", "outcome": "inactive"},
      {"smiles": "O=C1CCCO1", "outcome": "inactive"},
      {"smiles": "CN(C)c1nc(=O)n(C2CCCCC2)c(=O)n1C", "outcome": "inactive"},
      {"smiles": "Cn1c(-c2ccccc2)cc(-c2ccccc2)[n+]1C", "outcome": "inactive"},
      {"smiles": "N#CCCCCC#N", "outcome": "inactive"},
      {"smiles": "C[C@]12CCC(=O)C=C1CC[C@@H]1[C@@H]2CC[C@@]2(C)[C@H]1CC[C@]2(C)O", "outcome": "inactive"},
      {"smiles": "CCOP(=O)(OCC)OCC", "outcome": "inactive"},
      {"smiles": "COc1ccc(O)c(C(C)(C)C)c1", "outcome": "inactive"},
      {"smiles": "CN(C)c1ccccc1", "outcome": "inactive"},
      {"smiles": "CCOP(=S)(OCC)SCn1c(=O)oc2cc(Cl)ccc21", "outcome": "inactive"},
      {"smiles": "CC(C)=CC1C(C(=O)OCc2cccc(Oc3ccccc3)c2)C1(C)C", "note": "(stereo not given)", "outcome": "inactive"},
      {"smiles": "N#Cc1nn(-c2c(Cl)cc(C(F)(F)F)cc2Cl)c(N)c1S(=O)C(F)(F)F", "note": "(stereo not given)", "outcome": "inactive"},
      {"smiles": "O=NN(c1ccccc1)c1ccccc1", "outcome": "inactive"},
      {"smiles": "N#Cc1cccnc1", "outcome": "inactive"},
      {"smiles": "CC(C)COC(=O)c1ccccc1C(=O)OCC(C)C", "outcome": "inactive"},
      {"smiles": "O=[N+]([O-])c1ccc(Nc2ccccc2)cc1", "outcome": "inactive"},
      {"smiles": "CNC(=O)Oc1cccc2c1OC(C)(C)C2", "outcome": "inactive"},
      {"smiles": "O=[N+]([O-])/N=C1\\NCCN1Cc1ccc(Cl)nc1", "outcome": "inactive"}
    ]}
  ]
}
